Test results as given in ChEMBL document CHEMBL3988442, “University of Dundee, Small-Polar-MMV Screening Library” (2021).
The whole screen tested about 48,000 compounds, of which about 13,000 (27%) showed an effect of 50% or more. Some of the results follow.

tested on: Wolbachia pipientis; assay: Anti-Wolbachia Cell-Based Screen; type: functional; set-up: scale not given: in the data most compounds retested in dose-response had high values; settings: 5 µM

Row | SMILES | Percent Effect [%]
1 | CS(=O)(=O)N1CCC2(CN(C(=O)c3cccnc3)C2)C1.O=C(O)C(F)(F)F | -8.829
2 | Cc1cc(C)nc(N2CCN(C(=O)c3cc(Cl)c[nH]3)CC2)n1 | -2.597
3 | Fc1cc(CN2CCOC3(CCOCC3)C2)ccc1OC(F)F | -0.1745
4 | FC1(F)CCN(Cc2ccncc2)CC12CCN(c1cccnc1)C2.O=C(O)C(F)(F)F.O=C(O)C(F)(F)F.O=C(O)C(F)(F)F (stereo not given) | 90.74
5 | Cc1cccc(CS(=O)(=O)Cc2ccn(C)c(=O)c2)c1 | -8.677
6 | Cn1cnnc1CNC(=O)C1CCCN(Cc2cccc(F)c2)C1 (stereo not given) | -3.668
7 | CNC(=O)Cc1nc(CNc2ccc(SC)c(F)c2)cs1 | 0.08952
8 | Cc1cccc(N2CCN(CC(=O)N3CCCC(N(C)C)CC3)CC2)c1 (stereo not given) | -50.72
9 | O=S1(=O)NC2(CCCN(CCc3ccccc3)C2)COc2ccccc21 (stereo not given) | 103.7
10 | Cc1cc(N2CCC(Cc3ncccn3)C2)ncn1 (stereo not given) | 90.07
11 | O=C(c1cc(-c2ccccc2)nc2onc(C3CC3)c12)N1CC[C@H](O)C1 | -0.1163
12 | CC(Nc1ccc(CN2CCCC2=O)cc1)C(=O)N(C)CCC#N (stereo not given) | 4.456
13 | CC(=O)Nc1ccc(-n2ccc3nc(N4CCCC4)ncc3c2=O)cc1 | 4.031
14 | CNC(=O)COc1ccccc1CNC1CCc2nc(C)nn2C1 (stereo not given) | -0.6489
15 | Cc1nc(C2CCN(C(=O)c3ccn(C)n3)CC2)c2sccn12 | 109.4
16 | CCCn1ncc2c(C(=O)Nc3n[nH]c(SC)n3)cc(C3CC3)nc21 | 6.515
17 | Cc1ccc(C(=O)NCC(O)CN2CCCC2=O)cc1Cl (stereo not given) | 2.235
18 | COCCN1CCC(Cc2cnc(-c3ccccc3C(=O)O)cn2)CC1 | 103.8
19 | O=C(CN1CCN(c2ccnc3c(F)ccc(F)c23)CC1)N1CCCC1 | -6.623
20 | Cc1cnc(NCc2cnn(C)c2)nc1-c1cnn(C)c1 | 107.4
21 | NCCO[C@H]1C[C@@H](O)C12CCN(C(=O)CCOc1ccccc1)CC2 | -12.3
22 | Cc1noc(C)c1S(=O)(=O)N1CCC(Oc2ccccn2)CC1 | 2.267
23 | Cc1cc(C[S+]([O-])CC(=O)NCc2cccs2)no1 (stereo not given) | -0.248
24 | COc1c(CNC2CCN(c3ncccn3)CC2)c(C(C)C)nn1C | -7.484
25 | O=C(O)C(F)(F)F.O=C(O)C(F)(F)F.O=C1COC2(CCN(Cc3cccs3)CC2)CN1c1cccnc1 | 97.28

Row | SMILES | Percent Effect [%]
26 | CCS(=O)(=O)c1ncc(CN2CCN(C)CC2)n1CCc1ccccc1 | 2.419
27 | COc1ccc2[nH]c(C(=O)NCC3(N)CCCC3)cc2c1 | 112.8
28 | CC(C)C(Nc1nc(C(F)(F)F)nc2ccccc12)C(=O)O (stereo not given) | 2.163
29 | O=C(c1cccs1)N1CC(Oc2ccccc2Cl)C1 | 11.34
30 | CCN(Cc1ccc(OC)c(F)c1)C(=O)c1ccc(C)[nH]c1=O | -15.23
31 | CC(C)O[C@@H]1CC[C@H]2[C@H]1OCCN2C(=O)c1nn(C)c2ccccc12 | 112.4
32 | CCn1cnnc1CNC(=O)NC(c1ccc(OC)cc1)C1CC1 (stereo not given) | -3.354
33 | Cc1ccc(C(=O)NCc2ccnc(N3CCN(C)CC3)c2)cn1 | -19.75
34 | CN(CC(=O)N1CCC(Oc2ccccc2)CC1)c1cnccn1 | -0.02384
35 | O=C(Nc1ccccc1)NC1CCN(C2CCOC2)CC1 (stereo not given) | -12.98
36 | Cc1ncnc(NCc2cc3n(n2)CCCN(S(C)(=O)=O)C3)c1C | 3.244
37 | COCCN(C)CC1CCCN1S(=O)(=O)Cc1ccccc1F (stereo not given) | 4.481
38 | COCC1CN(Cc2ccc(C)o2)Cc2nnn(CC3CC3)c21.O=C(O)C(F)(F)F (stereo not given) | -2.139
39 | CC(C)(C)CNCC1(O)CCCN(Cc2ccccc2F)C1=O (stereo not given) | -15.35
40 | O=C(NCC(O)c1cccc(O)c1)C1CCN(C2CCCCC2)CC1 (stereo not given) | -14.15
41 | OC1(CN2CCC(Cc3ccccc3)CC2)CCC1 | -17.41
42 | Cc1cc(CN2CCC(C3CCN(CCc4ccccc4)C3)CC2)[nH]n1 (stereo not given) | -6.326
43 | Cc1nc2c(c(C)c1CC(=O)NCc1ccc(F)cc1)c(=O)[nH]n2C | 91.6
44 | Cn1cnnc1C1CCCN(C(=O)c2cc(Cl)c(Cl)n2C)C1 (stereo not given) | 115.1
45 | Cc1nc2c(c(=O)[nH]1)CCN(Cc1ccc3c(c1)CCCN3C)C2 | 94.44
46 | CCc1cnc(CN(C)C2CCN(c3sccc3C#N)C2=O)s1 (stereo not given) | 1.692
47 | CC(=O)NCc1nccnc1C1CCN(C(=O)c2cc[nH]n2)CC1 | 109
48 | CN1CCN(C2CCN(CCOc3ccccc3F)CC2)C1=O | 107.7
49 | Cc1ncsc1C(=O)NCCSCc1cccs1 | -6.016
50 | COc1ccc(F)cc1CN1CCCC1Cn1nc(C)nc1C (stereo not given) | 149.5
